Reference: PubChem BioAssay AID1159580 (chemical genetic matrix, 2015)
The whole screen tested about 5,500 compounds, of which about 2,000 (36%) were called active. Roughly 18% stayed inconclusive and do not appear here. Rule as the data show it: active = normalized growth mostly below about 0.91 (no sharp cut-off); inconclusive = no clear call, values can overlap the other calls; inactive = mostly above about 0.92. The list shows a part of the results.

Assay: chemical genetic growth profiling, strain panel (AID 1159580);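 also: tested at 20 µM; growth read once vehicle control cultures reached saturation at 30 °C; 1 = growth at the plate median or of vehicle wells; lower values mean less growth of the strain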
Settings: growth OD

Measured: normalized growth

CC(=O)OCC(=O)[C@@]1(O)CCC2C3CC[C@@H]4C[C@H](OC(C)=O)CC[C@]4(C)C3C(=O)C[C@@]21C (some centres not stated)
inactive: S. cerevisiae deletion strains, locus YBR021W, strain FUR4, stronger effect = lower value 0.972 | S. cerevisiae deletion strains, locus YBR229C, strain ROT2, stronger effect = lower value 0.997 | S. cerevisiae deletion strains, locus YCL029C, strain bik1, stronger effect = lower value 1.03 | S. cerevisiae deletion strains, locus YDL035C, strain GPR1, stronger effect = lower value 0.989 | S. cerevisiae deletion strains, locus YDL074C, strain BRE1, stronger effect = lower value 0.993 | S. cerevisiae deletion strains, locus YDL101C, strain DUN1, stronger effect = lower value 1.01 | S. cerevisiae deletion strains, locus YDL185W, strain tfp1, stronger effect = lower value 1.02 | S. cerevisiae deletion strains, locus YDL192W, strain arf1, stronger effect = lower value 1.01 | S. cerevisiae deletion strains, locus YDR101C, strain arx1, stronger effect = lower value 1.01 | S. cerevisiae deletion strains, locus YDR150W, strain NUM1, stronger effect = lower value 0.994 | S. cerevisiae deletion strains, locus YDR162C, strain NBP2, stronger effect = lower value 0.987 | S. cerevisiae deletion strains, locus YDR318W, strain mcm21, stronger effect = lower value 1 | S. cerevisiae deletion strains, locus YDR388W, stronger effect = lower value 1.01 | S. cerevisiae deletion strains, locus YDR502C, strain sam2, stronger effect = lower value 1 | S. cerevisiae deletion strains, locus YEL061C, strain CIN8, stronger effect = lower value 0.971 | S. cerevisiae deletion strains, locus YER110C, stronger effect = lower value 1.01 | S. cerevisiae deletion strains, locus YER155C, strain BEM2, stronger effect = lower value 0.994 | S. cerevisiae deletion strains, locus YER167W, strain BCK2, stronger effect = lower value 0.961 | S. cerevisiae deletion strains, locus YGL078C, strain dbp3, stronger effect = lower value 1 | S. cerevisiae deletion strains, locus YGL086W, strain mad1, stronger effect = lower value 1.01 | S. cerevisiae deletion strains, locus YGL248W, strain PDE1, stronger effect = lower value 1.01 | S. cerevisiae deletion strains, locus YGR135W, strain pre9, stronger effect = lower value 1 | S. cerevisiae deletion strains, locus YGR252W, strain gcn5, stronger effect = lower value 0.991 | S. cerevisiae deletion strains, locus YHR030C, strain SLT2, stronger effect = lower value 1 | S. cerevisiae deletion strains, locus YHR079C, strain IRE1 (second series), stronger effect = lower value 1.01 | S. cerevisiae deletion strains, locus YHR094C, strain hxt1, stronger effect = lower value 1.01 | S. cerevisiae deletion strains, locus YHR129C, strain ARP1, stronger effect = lower value 0.996 | S. cerevisiae deletion strains, locus YHR200W, strain rpn10, stronger effect = lower value 1.02 | S. cerevisiae deletion strains, locus YIL066C, strain RNR3, stronger effect = lower value 1 | S. cerevisiae deletion strains, locus YIL073C, strain SPO22, stronger effect = lower value 1.05 | S. cerevisiae deletion strains, locus YIL125W, strain kgd1, stronger effect = lower value 1 | S. cerevisiae deletion strains, locus YIR030C, strain dcg1, stronger effect = lower value 0.999 | S. cerevisiae deletion strains, locus YJL095W, strain BCK1, stronger effect = lower value 1 | S. cerevisiae deletion strains, locus YJL134W, strain LCB3, stronger effect = lower value 1 | S. cerevisiae deletion strains, locus YJL168C, strain set2, stronger effect = lower value 1.01 | S. cerevisiae deletion strains, locus YJL187C, strain SWE1 (second series), stronger effect = lower value 0.999 | S. cerevisiae deletion strains, locus YJR043C, strain POL32, stronger effect = lower value 0.995 | S. cerevisiae deletion strains, locus YKL009W, strain mrt4, stronger effect = lower value 0.988 | S. cerevisiae deletion strains, locus YKL068W, stronger effect = lower value 1.01 | S. cerevisiae deletion strains, locus YKL085W, strain MDH1 (second series), stronger effect = lower value 1.01 | S. cerevisiae deletion strains, locus YKL085W, strain MDH1, stronger effect = lower value 1.01 | S. cerevisiae deletion strains, locus YKL190W, strain CNB1, stronger effect = lower value 0.997 | S. cerevisiae deletion strains, locus YKR001C, strain vps1, stronger effect = lower value 1.01 | S. cerevisiae deletion strains, locus YLR039C, strain RIC1, stronger effect = lower value 1.02 | S. cerevisiae deletion strains, locus YLR058C, strain SHM2, stronger effect = lower value 0.993 | S. cerevisiae deletion strains, locus YLR102C, strain apc9, stronger effect = lower value 1.01 | S. cerevisiae deletion strains, locus YLR262C, strain YPT6, stronger effect = lower value 1.03 | S. cerevisiae deletion strains, locus YLR268W, strain sec22, stronger effect = lower value 1.03 | S. cerevisiae deletion strains, locus YLR330W, strain CHS5, stronger effect = lower value 1 | S. cerevisiae deletion strains, locus YLR342W, strain FKS1 (second series), stronger effect = lower value 1.01 | S. cerevisiae deletion strains, locus YLR371W, strain rom2, stronger effect = lower value 1 | S. cerevisiae deletion strains, locus YLR418C, strain cdc73, stronger effect = lower value 1.01 | S. cerevisiae deletion strains, locus YML016C, strain PPZ1, stronger effect = lower value 1.01 | S. cerevisiae deletion strains, locus YML032C, strain rad52, stronger effect = lower value 1 | S. cerevisiae deletion strains, locus YML124C, strain tub3, stronger effect = lower value 1.01 | S. cerevisiae deletion strains, locus YMR078C, strain ctf18, stronger effect = lower value 1.02 | S. cerevisiae deletion strains, locus YMR223W, strain ubp8, stronger effect = lower value 1.02 | S. cerevisiae deletion strains, locus YMR263W, strain SAP30, stronger effect = lower value 0.995 | S. cerevisiae deletion strains, locus YMR307W, strain GAS1, stronger effect = lower value 0.99 | S. cerevisiae deletion strains, locus YNL067W, strain RPL9B, stronger effect = lower value 1 | S. cerevisiae deletion strains, locus YNL153C, strain GIM3, stronger effect = lower value 1 | S. cerevisiae deletion strains, locus YNL233W, strain BNI4, stronger effect = lower value 0.995 | S. cerevisiae deletion strains, locus YNL250W, strain rad50, stronger effect = lower value 1.02 | S. cerevisiae deletion strains, locus YNL271C, strain bni1, stronger effect = lower value 1.01 | S. cerevisiae deletion strains, locus YNL298W, strain CLA4, stronger effect = lower value 1.01 | S. cerevisiae deletion strains, locus YNL307C, strain MCK1, stronger effect = lower value 1.02 | S. cerevisiae deletion strains, locus YNL322C, strain KRE1, stronger effect = lower value 0.998 | S. cerevisiae deletion strains, locus YNR052C, strain pop2, stronger effect = lower value 1.01 | S. cerevisiae deletion strains, locus YOL012C, strain htz1 1 | S. cerevisiae deletion strains, locus YOL147C, strain pex11, stronger effect = lower value 1.01 | S. cerevisiae deletion strains, locus YOR061W, strain CKA2, stronger effect = lower value 1.01 | S. cerevisiae deletion strains, locus YOR069W, strain VPS5, stronger effect = lower value 0.996 | S. cerevisiae deletion strains, locus YOR136W, strain idh2, stronger effect = lower value 1.02 | S. cerevisiae deletion strains, locus YOR144C, strain elg1, stronger effect = lower value 1.02 | S. cerevisiae deletion strains, locus YOR184W, strain ser1, stronger effect = lower value 1.01 | S. cerevisiae deletion strains, locus YOR316C, strain cot1, stronger effect = lower value 1.01 | S. cerevisiae deletion strains, locus YPR119W, strain clb2, stronger effect = lower value 1 | S. cerevisiae deletion strains, locus YPR141C, strain kar3, stronger effect = lower value 1.02 | S. cerevisiae deletion strains, locus YPR163C, strain tif3, stronger effect = lower value 1.02 | S. cerevisiae deletion strains, locus YPR167C, strain met16, stronger effect = lower value 1.02 | S. cerevisiae deletion strains, strain wtn01, stronger effect = lower value 1.02 | S. cerevisiae strains, strain wild type, stronger effect = lower value 0.986
